# SRC1 TRFRET art = TR-FRET artefact, counter-screen to PPARgamma/SRC-1 agonist assay. TR-FRET detection artefact counter-screen, emission ratio; hits give high values. TR-FRET ratio at 8 µM. hit rate 0.34% among 99,000. AID 1051; in the data active = TR-FRET ratio above about 2300
# PPARg SRC-2 ag = promotes SRC-2 coactivator recruitment by human PPARgamma. P37231. PPARgamma LBD-SRC-2 recruitment, biochemical. activation, % at 8 µM. hit rate 0.34% among 200,000. AID 1032; in the data active = activation above about 22%;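 also: 0% = vehicle and 100% = reference agonist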
# Target sequence (P37231 whole entry, looked up, the tested form may be a part): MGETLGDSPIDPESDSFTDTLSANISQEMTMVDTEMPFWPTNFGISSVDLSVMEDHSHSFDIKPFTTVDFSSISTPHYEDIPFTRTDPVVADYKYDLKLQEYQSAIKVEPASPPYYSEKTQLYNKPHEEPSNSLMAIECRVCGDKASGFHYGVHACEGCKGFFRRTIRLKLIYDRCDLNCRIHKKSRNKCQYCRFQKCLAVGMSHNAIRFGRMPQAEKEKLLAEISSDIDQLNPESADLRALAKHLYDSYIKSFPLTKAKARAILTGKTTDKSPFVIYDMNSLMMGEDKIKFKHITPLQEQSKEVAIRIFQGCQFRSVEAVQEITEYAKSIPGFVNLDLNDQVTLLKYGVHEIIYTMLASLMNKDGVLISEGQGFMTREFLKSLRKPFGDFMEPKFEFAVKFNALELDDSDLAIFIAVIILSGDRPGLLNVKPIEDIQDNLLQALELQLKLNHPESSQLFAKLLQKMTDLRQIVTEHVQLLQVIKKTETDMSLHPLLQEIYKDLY
# SRC3 TRFRET art = flags TR-FRET format artefacts in PPARgamma SRC-3 recruitment agonist screen | TR-FRET artefact counter-screen, PPARgamma/SRC-3 format; hits give high values | TR-FRET ratio at 8 µM | hit rate 0.39% among 99,000 | AID 1048
# PPARg SRC3 recr = promotes SRC-3 coactivator recruitment by human PPARgamma | P37231 | biochemical PPARgamma/SRC-3 coactivator recruitment assay | activation, % at 8 µM | hit rate 0.26% among 200,000 | AID 731; in the data active = activation above about 23%;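 also: 0% = DMSO and 100% = reference agonist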
# TR-FRET SRC-2 ct = counter-screen for PPARgamma SRC-2 recruitment agonists: TR-FRET artefact | hits give high values | TR-FRET ratio at 8 µM | hit rate 0.4% among 200,000
# PPARg SRC1 recr = agonists of human PPARgamma SRC-1 coactivator recruitment; hit rate 0.41% among 200,000; activation, % at 8 µM; P37231; PPARgamma-SRC-1 coactivator recruitment biochemical assay; in the data active = activation above about 19%;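 also: 0% = DMSO and 100% = reference agonist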
# PPARg SRC2 conf = confirmation of agonists of SRC-2 recruitment by human PPARgamma | hit rate 52% among 790 | activation, % at 8 µM | shares compounds with PPARg SRC3 recr | biochemical SRC-2 recruitment by PPARgamma; in the data active = activation above about 22%;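 also: 0% = vehicle alone and 100% = reference agonist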
# PPARg SRC1 conf = confirmation of agonists of SRC-1 recruitment by human PPARgamma; AID 1300; PPARgamma–SRC-1 coactivator recruitment biochemical assay; shares compounds with PPARg SRC3 recr; hit rate 43% among 790; activation, % at 8 µM; in the data active = activation above about 20%;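 also: 0% = vehicle wells and 100% = reference agonist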
# PPARg SRC3 conf = human PPARgamma SRC-3 recruitment agonism, confirmation; shares compounds with PPARg SRC3 recr; biochemical PPARgamma-SRC-3 coactivator recruitment, agonist mode; activation, % at 8 µM; hit rate 29% among 790; in the data active = activation above about 24%;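 also: 0% = vehicle wells and 100% = reference agonist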
# The depositor's hits bear a star; x = not tested or not shown. Sampled rows, rich in hits. Any-hit rate of the full collection: about 0.9%. Rule as the data show it, unless noted: active = TR-FRET ratio above about 2000; inactive = the rest.
SMILES,SRC1 TRFRET art,PPARg SRC-2 ag,SRC3 TRFRET art,PPARg SRC3 recr,TR-FRET SRC-2 ct,PPARg SRC1 recr,PPARg SRC2 conf,PPARg SRC1 conf,PPARg SRC3 conf
Nn1c(-c2ccco2)n[nH]c1=S,x,2.5,x,-0.1,1580,0.7,x,x,x
COc1cccc(CNC(=O)CSc2cc(=O)n(C)c3ccccc23)c1,2682*,23.1*,2024,21.1,2371*,42.2*,36.2*,25.0*,24.3*
Cc1c(NC(=O)Nc2ccccc2Cl)c(=O)n(-c2ccccc2)n1C,1670,-4.8,1570,-4.7,1434,6.4,x,x,x
Cn1c(=O)cc(SCC(=O)N2CCOCC2)c2ccc(Cl)cc21,x,62.1*,x,82.6*,2895*,61.1*,28.6*,17.8,19.8
COCCNC(=O)CSc1cc(=O)n(C)c2cc(Cl)ccc12,3701*,27.6*,2886*,39.9*,2945*,62.1*,38.6*,25.5*,26.9*
CCOc1cccc(C2C(C(=O)c3ccc(C)o3)=C(O)C(=O)N2c2nccs2)c1 (configuration not stated),x,27.5*,x,22.3,2000*,22.4*,13.0,8.5,7.7
COCCCNC(=O)CSc1c2c(nc3ccc(Cl)cc13)CCCC2,2727*,27.8*,2277*,19.1,1928,31.3*,18.6,13.3,11.0
CCCSc1ncnc2c1oc1ccccc12,x,1.9,x,4.1,1525,7.0,x,x,x
Cc1ccnc(NC(=S)NC(=O)c2cccs2)c1,1761,1.9,1618,2.6,1721,4.9,x,x,x
O=C1NC(=S)S/C1=C\c1ccc(SCc2ccco2)o1,1829,33.0*,1738,14.4,1647,21.2*,2.5,6.0,2.3
CCCc1cc(=O)oc2cc(C)cc(O)c12,x,27.6*,x,27.1*,2043*,18.7,20.9,13.5,14.2
O=C1CC(Sc2nnc(-c3ccccc3)o2)C(=O)N1c1ccccc1 (configuration not stated),x,39.1*,x,31.2*,1657,19.8*,28.2*,21.2*,15.7
S=C(c1ccc(-c2ccc(Cl)cc2)o1)N1CCCCC1,x,-5.7,x,-0.8,1533,-1.6,x,x,x
Cn1c(=O)cc(SCC(=O)N2CCCC2)c2ccc(Cl)cc21,x,87.2*,x,86.8*,3299*,71.6*,42.2*,29.1*,30.3*
O=C(CSc1ncnc2c1oc1ccccc12)OCc1ccccc1,x,55.2*,x,41.8*,2399*,45.8*,40.6*,34.3*,28.8*
COc1ccc(OCC(=O)Nc2cc(-c3nn4c(C)nnc4s3)ccc2C)cc1,x,-3.2,x,24.4,1633,27.6*,20.5,16.8,12.9
O=C(COc1ccc(Cl)cc1)Nc1nc(-c2ccc(S(=O)(=O)N3CCOCC3)cc2)cs1,x,9.6,x,23.5,2847*,13.0,x,x,x
Cc1cc[n+](-c2nc([O-])n(-c3ccccc3)c2C=O)cc1,x,7.6,x,-2.3,1611,-1.3,x,x,x
COc1cccc(Nc2nc(-c3sc(NC(=O)c4ccccc4)nc3C)cs2)c1,x,15.4,x,26.7*,1767,13.3,41.5*,25.7*,19.3
CN(CC1CCCO1)S(=O)(=O)c1ccc(C(=O)Nc2ccc3c(c2)OCO3)cc1 (configuration not stated),1902,11.3,1432,3.2,1460,4.0,x,x,x
CCOC(=O)CCC(=O)Nc1ccc([N+](=O)[O-])cc1C,1609,-2.7,1563,-1.5,1538,-7.9,x,x,x
Cn1cc(C2N3CC4(C)CN2CC(C)(C3)C4=O)c2ccccc21 (configuration not stated),1812,2.8,1510,0.5,1639,-3.5,x,x,x
CCCC(=O)N1N=C(c2ccccc2)CC1c1cn(C)c2ccccc12 (configuration not stated),1917,3.3,1691,5.0,1652,0.5,x,x,x
O=C(OCn1ncc(Br)c(Br)c1=O)c1ccccc1Cl,x,18.8,x,21.2,1784,6.0,x,x,x
O=C1c2ccccc2-c2onc3ccc(NCc4ccco4)c1c23,2253,35.4*,2084*,20.9,1951,31.7*,22.7*,14.0,12.6
SMILES,SRC1 TRFRET art,PPARg SRC-2 ag,SRC3 TRFRET art,PPARg SRC3 recr,TR-FRET SRC-2 ct,PPARg SRC1 recr,PPARg SRC2 conf,PPARg SRC1 conf,PPARg SRC3 conf
COCCCNc1nnc(Cc2ccccc2)c2ccccc12,1985,3.1,1742,2.4,1694,6.3,x,x,x
Clc1ccc(-c2cn3cc(Br)ccc3n2)cc1Cl,2103,16.8,1909,7.8,2032*,7.4,x,x,x
CCOC(=O)c1[nH]c2cc(OC)c(OC)cc2c1N,x,25.5*,x,21.4,1702,13.2,18.4,16.2,9.6
CCc1cc2cc3c(cc2nc1SCC(=O)Nc1cc(C)on1)OCO3,x,4.7,x,2.9,1540,36.0*,x,x,x
C=CCc1cc2c(oc(=O)c3ccccc32)c(C)c1O,2491*,26.0*,2419*,18.5,2206*,27.9*,21.1,12.8,14.4
COc1ccc(CC(=O)Nc2nc(-c3cc(OC)ccc3OC)cs2)cc1,1968,2.0,1551,3.6,1470,0.2,x,x,x
CCC(=O)N1CCN(c2nc3ccccc3s2)CC1,x,3.9,x,8.7,1508,0.0,x,x,x
CCOC(=O)c1oc2ccc(S(=O)(=O)N3CCC(C)CC3)cc2c1C,x,-1.1,x,15.2,1625,45.8*,x,x,x
S=C(NC1CC2CCC1C2)N1CCN(c2cccc(Cl)c2)CC1 (configuration not stated),1704,3.4,1445,-0.9,1342,11.6,x,x,x
Cc1c(NC(=O)C(C)OC(=O)/C=C/c2ccc3c(c2)OCO3)c(=O)n(-c2ccccc2)n1C (configuration not stated),1881,-0.3,1357,-1.5,1414,-3.9,x,x,x
CC(=O)c1nc(N2C(=O)CC(Cc3cccc(C)c3)C2=O)sc1C (configuration not stated),x,10.0,x,19.5,1783,19.6*,9.8,8.1,6.8
CCCC(=O)Nc1c2c(nc3ccccc13)N(c1ccccc1)CC2,2803*,61.4*,2855*,46.1*,3204*,46.1*,41.4*,24.7*,25.8*
CCn1c(CNC(=O)c2ccco2)nnc1SCC(=O)Nc1cc(C(F)(F)F)ccc1Cl,x,4.0,x,-3.3,1501,2.2,x,x,x
COc1ccc(NS(=O)(=O)c2ccc(N3CCOCC3)c(NC(=O)c3ccc(OC)cc3)c2)cc1,1747,-1.4,1564,0.5,1682,7.1,x,x,x
COc1ccc(-c2c3c(nc4sc(C(=O)Nc5ccccc5)c(N)c24)CCC3)cc1,x,25.6*,x,26.7*,1922,13.5,33.2*,19.8*,21.4
O=S(=O)(/N=C(/Nc1ccc(F)c(F)c1F)c1ccccc1)c1ccccc1,1715,0.4,1699,-1.9,1472,3.9,x,x,x

# Screens as filed in PubChem BioAssay.
